Unmarked numbers belong to inactive results. Inconclusive results are not listed. Calls of active or inactive are those of the source. Unless noted, the call rests on the fitted dose curve; in most records, active means well fitted curve in the direction sought with a large enough effect; inconclusive means small, poorly fitted or top-dose-only effect, or another doubt; inactive means no such curve, though single readings can be large; an effect the other way counts as inactive or inconclusive.

The record followed here is PubChem BioAssay (NCATS).

The target in assay [1] is Lysosomal acid glucosylceramidase (Homo sapiens) (UniProt P04062). Kind of assay: Glucocerebrosidase-p2 (AID 348; in the data active means potency below about 10 µM; further: potency means the concentration at half of the fitted maximal effect). Conditions: purified GBA, blue fluorogenic substrate, 40 min. Put shortly: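 Normal human glucocerebrosidase (0.2 nM) with blue fluorogenic substrate (80 uM final) in citrate/phosphate pH 5.9 with 10mM sodium taurocholate, 0.01% tween-20; 40 min RT, NaOH/glycine stop; fluorescence Ex 365/Em 440; AC50 from a titration from 0.6 nM upwards.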
Lysosomal acid glucosylceramidase (Homo sapiens), sequence (P04062 whole entry, looked up): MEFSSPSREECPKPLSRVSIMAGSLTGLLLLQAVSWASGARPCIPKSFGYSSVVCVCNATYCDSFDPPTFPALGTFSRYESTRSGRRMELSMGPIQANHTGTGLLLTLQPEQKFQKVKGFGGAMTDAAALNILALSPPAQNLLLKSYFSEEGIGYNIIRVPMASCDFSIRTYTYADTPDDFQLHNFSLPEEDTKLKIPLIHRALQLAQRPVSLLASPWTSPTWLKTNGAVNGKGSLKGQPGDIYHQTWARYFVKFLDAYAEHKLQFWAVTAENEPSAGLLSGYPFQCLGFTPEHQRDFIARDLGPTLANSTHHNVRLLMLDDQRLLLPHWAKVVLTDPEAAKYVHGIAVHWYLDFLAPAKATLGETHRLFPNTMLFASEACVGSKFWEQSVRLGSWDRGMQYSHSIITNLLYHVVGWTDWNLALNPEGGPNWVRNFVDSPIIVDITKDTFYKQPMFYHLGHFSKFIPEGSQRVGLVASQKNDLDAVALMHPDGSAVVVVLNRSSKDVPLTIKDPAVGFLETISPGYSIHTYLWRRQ

Assay [2] can be described thus: AP1 Signaling Pathway (AID 357; active means well fitted curve in either direction with a large enough effect, not every such curve was filed as active;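 further: ME-180 reporter cells stimulated with EGF at its EC50 level; on the % scale 0 is the no-effect control and ±100 the full control effect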). Conditions: ME-180 AP-1-bla reporter, EGF-induced, beta-lactamase ratio, 5 h; at 7.69 µM (top of the series) unless noted. Put shortly: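 Beta-lactamase reporter under AP-1 response element, ME-180 background. Stimulus: EC50 EGF. Compound exposure 5 h, 37 °C. Detection: CCF4, 2.5 h RT, 460/530 nm. Values: AC50 from titration.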
The target in assay [3] is Cytochrome P450 1A2 (Homo sapiens) (UniProt P05177). Kind of assay: p450-cyp1a2 (AID 410; calls by dose curve; further: potency means the concentration at half of the fitted maximal effect). Conditions: recombinant CYP1A2, luciferin-ME demethylation, luminescence; series mostly up to 57 µM. Put shortly:
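20nM CYP1A2, 100uM Luciferin-ME (=Km), 100mM KPO4; cpd 10 min RT; +NADPH regen, 60 min RT; stop/detect 20 min; luminescence. Normalized to furafylline 57 uM = full inhibition.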

The nature of assay [4]: NFAT Signaling Pathway (AID 444; active means well fitted curve in either direction with a large enough effect, not every such curve was filed as active;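 further: carbachol stimulus at about its EC50 of 1 µM final; on the % scale 0 is the no-effect control and ±100 the full control effect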). Conditions: Jurkat NFAT-bla M1, carbachol, beta-lactamase ratio, 5 h; at 7.69 µM (top of the series) unless noted. Put shortly:
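Jurkat cells carrying an NFAT-driven β-lactamase reporter and co-transfected muscarinic M1 receptor were treated with compound plus carbachol (1 uM final, an EC50 level) for 5 h at 37 °C. CCF4 loading followed for 1 h at RT; 460/530 nm ratio gave %activity.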

Assay [5] in a line: Stat Signaling Pathway (AID 446; active means well fitted curve in either direction with a large enough effect, not every such curve was filed as active;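 further: ME-180 cervical cancer cells given 40 pM IL-6 alongside compound; SIE-controlled beta-lactamase reporter measured as 460/530 nm FRET emission ratio; on the % scale 0 is the no-effect control and ±100 the full control effect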). The following applies: ME-180 (cervical carcinoma) SIE beta-lactamase reporter, IL-6 stimulated, 5 h; at 7.69 µM (top of the series) unless noted. Put shortly:
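Normalization used AC90 stimulation (300 pM IL-6) and AC90 inhibition (125 nM pan-JAK inhibitor at 40 pM IL-6). The underlying signal is SIE-driven beta-lactamase in ME-180 cells after 5 h IL-6 exposure with compound.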

In assay [6] the target is Glucocorticoid receptor (Homo sapiens) (UniProt P04150). In words: GR-GFP Redistribution (AID 450;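 active means compounds whose dose series gives a full or clear partial fitted curve of increased nuclear translocation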; further: potency means the concentration at half of the fitted maximal effect). The following applies: U2OS GR-GFP nuclear translocation, laser cytometry, 2 h.
Glucocorticoid receptor (Homo sapiens), sequence (P04150 whole entry, looked up): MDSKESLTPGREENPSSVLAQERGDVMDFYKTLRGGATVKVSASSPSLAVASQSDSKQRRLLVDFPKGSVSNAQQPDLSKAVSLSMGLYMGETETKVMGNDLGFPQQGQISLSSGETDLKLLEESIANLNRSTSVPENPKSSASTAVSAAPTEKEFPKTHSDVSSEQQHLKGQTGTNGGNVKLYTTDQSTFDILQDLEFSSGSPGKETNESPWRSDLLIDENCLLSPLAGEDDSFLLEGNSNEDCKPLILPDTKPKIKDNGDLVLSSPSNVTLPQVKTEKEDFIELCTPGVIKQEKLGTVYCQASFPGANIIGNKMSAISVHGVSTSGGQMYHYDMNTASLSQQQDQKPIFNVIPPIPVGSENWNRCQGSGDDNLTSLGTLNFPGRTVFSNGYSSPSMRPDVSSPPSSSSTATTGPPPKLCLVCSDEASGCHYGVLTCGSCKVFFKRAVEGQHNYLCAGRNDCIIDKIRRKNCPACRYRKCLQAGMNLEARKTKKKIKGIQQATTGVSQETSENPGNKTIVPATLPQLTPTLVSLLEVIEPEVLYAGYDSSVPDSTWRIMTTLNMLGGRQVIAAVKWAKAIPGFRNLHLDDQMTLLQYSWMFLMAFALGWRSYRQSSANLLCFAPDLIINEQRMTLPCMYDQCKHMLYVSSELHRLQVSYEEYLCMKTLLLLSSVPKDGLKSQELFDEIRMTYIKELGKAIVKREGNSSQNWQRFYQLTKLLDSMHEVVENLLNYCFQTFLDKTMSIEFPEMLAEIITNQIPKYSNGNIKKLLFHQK
For assay [7] the target is unchanged. Kind of assay: GR-EFC Redistribution (AID 451; calls by dose curve; further: potency means the concentration at half of the fitted maximal effect). Conditions: CHO-K1 GR-EFC translocation, beta-gal luminescence, 2 h. Put shortly:
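CHO-K1 cells stably expressing nuclear-localized β-gal enzyme acceptor and GR fused C-terminally to the enzyme donor fragment; ligand-driven nuclear translocation restores β-gal by complementation. Compounds titrated up to 46 uM final, 2 h at 37 °C; luminescence read.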

Assay [8] deals with Mitogen-activated protein kinase 10 (Mus musculus) (UniProt Q61831). Kind of assay: JNK3 AlphaScreen Assay (AID 530; active means well fitted curve in either direction with a large enough effect, not every such curve was filed as active;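 further: kinase came from lysate of stimulated human HepG2 cells; on the % scale 0 is the no-effect control and ±100 the full control effect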). The following applies: JNK3 lysate, c-Jun phosphorylation; series mostly up to 57.1 µM. Put shortly: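 Biotinylated GST-cJun(1-79) served as substrate for JNK3 in HepG2 lysates stimulated with IL-1beta and TNF-alpha. ATP was 10 uM final, pH 7.6. Ser73 phosphorylation was quantified by AlphaScreen (680 nm excitation).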

The target in assay [9] is Cytochrome P450 3A4 (Homo sapiens) (UniProt P08684). Kind of assay: qHTS Assay for Activators of Cytochrome P450 3A4 (AID 885). Further: nearly all actives have a fitted effect of over 65% in size. The following applies: recombinant CYP3A4, Luciferin-PPXE luminescence, 60 min; series mostly up to 57.1 µM. Put shortly:
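Human CYP3A4 dealkylates Luciferin-PPXE to luciferin, which luciferase detection converts to light. Substrate was at its KM (25uM), buffer 200mM KPO4, reaction 60 min at RT.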
Background: In qHTS, concentration-response curves come from the screen itself.

Assay [10] concerns the target Dual specificity protein kinase CLK4 (Homo sapiens) (UniProt Q9HAZ1). In words: qHTS Assay for Inhibitors of CDC-like Kinase 4 (Kinase-Glo Assay) (AID 1770). Further: nearly all actives have a fitted effect of over 65% in size. Further: potency means the concentration at half of the fitted maximal effect. The following applies: recombinant Clk4, Kinase-Glo ATP depletion luminescence; series mostly up to 66.7 µM. Put shortly:
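Luminescent ATP-depletion read-out (Kinase-Glo) after 4.5 h room-temperature reaction of Clk4 (25 nM final) with RS peptide (100 uM) and ATP (1 uM), pH 7.5 Tris buffer with MgCl2 and DTT.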

For assay [11] the target is unchanged. Kind of assay: qHTS Assay for Inhibitors of CDC-like Kinase 4 (ADP-Glo Assay) (AID 1771). Further: nearly all actives have a fitted effect of over 70% in size. Further: potency means the concentration at half of the fitted maximal effect. The following applies: recombinant CLK4, ADP-Glo luminescence; series mostly up to 80 µM. Put shortly: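 25 nM Clk4, 100 uM RS peptide, 1 uM ATP (final); 2 mM MgCl2, 0.5 mM EGTA, 2.5 mM DTT, 0.01% Triton X-100; 1 hr RT. ADP-Glo readout: ATP depletion 45 min, conversion/luciferase 30 min, luminescence.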

Assay [12] shares this target. In words: qHTS Assay for Inhibitors of CDC-like Kinase 4 (ADP-FP Assay) (AID 1795). Further: nearly all actives have a fitted effect of over 60% in size. Further: potency means the concentration at half of the fitted maximal effect. Conditions: Transcreener ADP fluorescence polarization; series mostly up to 50 µM. Put shortly:
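Kinase activity was measured as ADP production using Transcreener orange tracer (4 nM) and ADP antibody (1 ug/mL) fluorescence polarization, with ADP calculated from a calibration curve. The 1 h reaction contained 6.25 nM Clk4, 1 uM ATP and 100 uM RS peptide at pH 7.5 with Mg2+.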

Assay [13] concerns the target Ubiquitin carboxyl-terminal hydrolase 1 (Homo sapiens) (UniProt O94782). In words: Inhibitors of USP1/UAF1: Pilot qHTS (AID 504865).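 Further: rhodamine fluorescence freed from ubiquitin-rhodamine substrate followed over time; top concentration of the series differs between compounds; on the % scale 0 is the no-effect control and ±100 the full control effect; nearly all actives have a fitted effect of over 35% in size.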 Conditions: purified USP1/UAF1, Ub-rhodamine cleavage fluorescence; series mostly up to 54.9 µM. Put shortly: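 Deubiquitinase activity followed as kinetic rhodamine fluorescence release from 150 nM Ub-Rho. 1 nM USP1/UAF1 with compound, after 15 min room-temperature preincubation, in HEPES pH 7.8 buffer containing TCEP, EDTA, BSA and Tween-20.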

Assay [14] in a line: Primary qHTS for small molecule stabilizers of the endoplasmic reticulum resident proteome: Secreted ER Calcium Modulated Protein (SERCaMP) assay (AID 1508630). Further: on the % scale 0 is the no-effect control and ±100 the full control effect. The following applies: SH-SY5Y GLuc-SERCaMP (Gaussia luciferase released on ER calcium loss) secretion, thapsigargin, luminescence; series mostly up to 38.4 µM. Put shortly: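 The SH-SY5Y reporter protocol was run at 3 concentrations up to 38.3 uM (primary) or 11 concentrations (follow-up): 16 h compound, 100 nM thapsigargin for 4 h, then extracellular luciferase luminescence.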

Assay [15] deals with 3',5'-cyclic-AMP phosphodiesterase 4B (Homo sapiens) (UniProt Q07343). In words: qHTS Assay for Inhibitors of PDE-IV (AID 607; active means well fitted activation curve with a large enough effect in the main read-out, with a control signal flat, not every such curve was filed as active; further: % of control where 0% means no effect). The following applies: HEK293 ACTOne CNG channel cells, membrane potential fluorescence; series mostly up to 22.9 µM. Put shortly:
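HEK293 ACTOne cells with CNG channel (1000/well), endogenous PDE4; membrane potential dye, compounds up to 22.9 uM final. Fluorescence Ex 535/Em 590; RO 20-1724 (100 uM final) as reference.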

Assay [16] concerns the target Cytochrome P450 2C19 (Homo sapiens) (UniProt P33261). Kind of assay: qHTS Assay for Inhibitors and Substrates of Cytochrome P450 2C19 (AID 899). Further: potency means the concentration at half of the fitted maximal effect; nearly all actives have a fitted effect of over 60% in size. Conditions: recombinant CYP2C19, luciferin-H EGE luminescence; series mostly up to 57.1 µM. Put shortly: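 In 50mM KPO4, the reaction held 5nM enzyme and KM-level (10uM) Luciferin-H EGE; it ran 60 min at 37C after NADPH regeneration and a 10 min compound preincubation. Luminescence values were scaled to 57uM ketoconazole as complete inhibition.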

The target in assay [17] is Cytochrome P450 2D6 (Homo sapiens) (UniProt P10635). Kind of assay: qHTS Assay for Inhibitors and Substrates of Cytochrome P450 2D6 (AID 891). Further: potency means the concentration at half of the fitted maximal effect; nearly all actives have a fitted effect of over 60% in size. The following applies: recombinant CYP2D6, luciferin-ME EGE luminescence; series mostly up to 57.1 µM. Put shortly: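 Luminescent read-out of luciferin formed by 5 nM human CYP2D6 demethylating 30 uM Luciferin-ME EGE (Km level) over 60 min at room temperature after NADPH regeneration addition. Data normalized to full inhibition by 1.43 uM quinidine.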

Cytochrome P450 3A4 (Homo sapiens), sequence (P08684 whole entry, looked up): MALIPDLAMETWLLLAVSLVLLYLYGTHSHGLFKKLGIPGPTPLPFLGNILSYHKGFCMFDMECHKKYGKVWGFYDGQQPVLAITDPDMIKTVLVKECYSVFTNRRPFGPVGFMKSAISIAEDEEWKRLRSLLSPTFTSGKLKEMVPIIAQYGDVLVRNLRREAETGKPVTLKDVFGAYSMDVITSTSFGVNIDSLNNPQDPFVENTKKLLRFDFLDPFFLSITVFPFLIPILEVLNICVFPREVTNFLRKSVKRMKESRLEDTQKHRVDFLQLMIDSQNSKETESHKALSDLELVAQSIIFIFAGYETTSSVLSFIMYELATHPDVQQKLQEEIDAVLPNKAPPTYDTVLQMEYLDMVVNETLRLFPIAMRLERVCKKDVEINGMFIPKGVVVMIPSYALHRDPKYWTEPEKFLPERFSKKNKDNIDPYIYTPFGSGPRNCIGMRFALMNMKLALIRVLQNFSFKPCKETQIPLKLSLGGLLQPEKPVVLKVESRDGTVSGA
Cytochrome P450 1A2 (Homo sapiens), sequence (P05177 whole entry, looked up): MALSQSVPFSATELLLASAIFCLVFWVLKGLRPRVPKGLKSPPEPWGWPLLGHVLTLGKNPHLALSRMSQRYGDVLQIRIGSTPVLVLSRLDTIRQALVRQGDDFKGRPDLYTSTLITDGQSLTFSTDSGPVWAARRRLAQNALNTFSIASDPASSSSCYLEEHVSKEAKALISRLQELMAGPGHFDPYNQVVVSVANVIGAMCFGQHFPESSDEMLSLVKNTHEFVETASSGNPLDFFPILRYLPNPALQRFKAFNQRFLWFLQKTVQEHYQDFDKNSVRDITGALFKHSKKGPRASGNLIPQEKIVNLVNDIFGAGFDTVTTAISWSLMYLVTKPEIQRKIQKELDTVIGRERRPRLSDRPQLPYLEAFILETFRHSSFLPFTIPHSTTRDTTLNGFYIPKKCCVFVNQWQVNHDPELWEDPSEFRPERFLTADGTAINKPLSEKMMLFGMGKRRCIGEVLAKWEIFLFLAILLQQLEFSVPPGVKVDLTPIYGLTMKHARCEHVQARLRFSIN
3',5'-cyclic-AMP phosphodiesterase 4B (Homo sapiens), sequence (Q07343 whole entry, looked up): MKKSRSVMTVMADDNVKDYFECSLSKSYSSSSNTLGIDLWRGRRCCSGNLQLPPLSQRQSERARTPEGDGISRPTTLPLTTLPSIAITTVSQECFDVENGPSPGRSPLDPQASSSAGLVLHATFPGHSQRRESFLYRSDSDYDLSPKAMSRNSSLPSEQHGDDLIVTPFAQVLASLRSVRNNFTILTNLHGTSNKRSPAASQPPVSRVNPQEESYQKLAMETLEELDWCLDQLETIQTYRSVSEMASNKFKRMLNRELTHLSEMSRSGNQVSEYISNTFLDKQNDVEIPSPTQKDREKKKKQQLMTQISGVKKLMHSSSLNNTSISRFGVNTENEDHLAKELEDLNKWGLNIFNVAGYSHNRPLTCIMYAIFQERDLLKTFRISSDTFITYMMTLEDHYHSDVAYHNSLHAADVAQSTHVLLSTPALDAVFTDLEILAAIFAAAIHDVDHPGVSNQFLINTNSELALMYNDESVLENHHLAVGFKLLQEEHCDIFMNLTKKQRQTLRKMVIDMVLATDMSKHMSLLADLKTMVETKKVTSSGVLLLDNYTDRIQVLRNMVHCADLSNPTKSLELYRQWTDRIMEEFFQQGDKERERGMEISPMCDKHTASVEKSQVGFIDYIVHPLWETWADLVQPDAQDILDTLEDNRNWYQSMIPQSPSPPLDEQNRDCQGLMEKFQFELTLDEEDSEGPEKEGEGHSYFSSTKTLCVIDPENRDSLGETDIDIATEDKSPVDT
Dual specificity protein kinase CLK4 (Homo sapiens), sequence (Q9HAZ1 whole entry, looked up): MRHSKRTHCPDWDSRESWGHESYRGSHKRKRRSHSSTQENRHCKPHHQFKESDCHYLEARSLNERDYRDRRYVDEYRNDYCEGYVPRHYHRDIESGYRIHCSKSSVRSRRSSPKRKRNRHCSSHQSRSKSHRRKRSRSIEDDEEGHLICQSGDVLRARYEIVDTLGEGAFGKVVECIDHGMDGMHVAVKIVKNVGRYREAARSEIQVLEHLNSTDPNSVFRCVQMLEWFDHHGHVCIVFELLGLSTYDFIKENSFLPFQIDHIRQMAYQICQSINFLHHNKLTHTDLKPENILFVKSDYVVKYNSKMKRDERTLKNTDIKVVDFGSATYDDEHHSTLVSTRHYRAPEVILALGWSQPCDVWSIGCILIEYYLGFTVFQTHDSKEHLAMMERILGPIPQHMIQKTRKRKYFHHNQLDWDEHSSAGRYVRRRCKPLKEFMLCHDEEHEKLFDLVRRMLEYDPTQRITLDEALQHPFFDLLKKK
Ubiquitin carboxyl-terminal hydrolase 1 (Homo sapiens), sequence (O94782 whole entry, looked up): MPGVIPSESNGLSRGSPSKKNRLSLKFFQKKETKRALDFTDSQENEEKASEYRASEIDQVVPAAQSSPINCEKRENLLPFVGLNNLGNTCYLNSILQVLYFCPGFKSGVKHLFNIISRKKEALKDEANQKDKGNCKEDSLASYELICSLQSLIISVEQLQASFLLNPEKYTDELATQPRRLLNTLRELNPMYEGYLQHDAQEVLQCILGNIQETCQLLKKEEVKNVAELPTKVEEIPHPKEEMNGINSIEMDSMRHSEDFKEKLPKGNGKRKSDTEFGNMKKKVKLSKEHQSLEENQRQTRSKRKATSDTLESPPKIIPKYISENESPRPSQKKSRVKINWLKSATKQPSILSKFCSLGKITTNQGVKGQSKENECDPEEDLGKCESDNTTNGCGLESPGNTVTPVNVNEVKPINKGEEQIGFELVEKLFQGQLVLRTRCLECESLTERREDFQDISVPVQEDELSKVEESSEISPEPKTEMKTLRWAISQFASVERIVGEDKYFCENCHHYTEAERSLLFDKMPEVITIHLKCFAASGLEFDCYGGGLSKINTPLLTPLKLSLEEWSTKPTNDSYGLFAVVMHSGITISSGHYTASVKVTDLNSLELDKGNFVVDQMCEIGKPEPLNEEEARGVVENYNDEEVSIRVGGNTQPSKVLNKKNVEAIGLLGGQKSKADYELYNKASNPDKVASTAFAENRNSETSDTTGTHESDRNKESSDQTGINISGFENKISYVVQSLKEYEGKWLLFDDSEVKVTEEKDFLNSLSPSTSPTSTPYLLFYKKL
Cytochrome P450 2C19 (Homo sapiens), sequence (P33261 whole entry, looked up): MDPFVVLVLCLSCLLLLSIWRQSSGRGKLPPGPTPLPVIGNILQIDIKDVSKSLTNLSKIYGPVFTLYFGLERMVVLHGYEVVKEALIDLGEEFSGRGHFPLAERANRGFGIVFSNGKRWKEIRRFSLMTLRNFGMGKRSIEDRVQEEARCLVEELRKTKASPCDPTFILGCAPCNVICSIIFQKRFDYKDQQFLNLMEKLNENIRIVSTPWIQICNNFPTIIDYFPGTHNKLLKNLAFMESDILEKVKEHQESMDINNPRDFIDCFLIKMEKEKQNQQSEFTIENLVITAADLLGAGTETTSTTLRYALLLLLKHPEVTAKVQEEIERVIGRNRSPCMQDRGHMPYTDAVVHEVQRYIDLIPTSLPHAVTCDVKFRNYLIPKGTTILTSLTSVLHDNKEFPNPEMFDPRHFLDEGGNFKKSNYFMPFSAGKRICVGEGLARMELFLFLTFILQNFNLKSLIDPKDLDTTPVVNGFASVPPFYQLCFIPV

For the molecule `Cn1c(=O)c(-c2ccccc2)nc2cnc(OCc3ccccc3)nc21`, the Potency in assay [1] is > 11.4 µM; in assay [3], 1.58 µM (active); in [6] it was > 9.22 µM; in assay [7], > 46 µM. In addition, the activity change, negative = inhibition in assay [2] was -1.1%; in assay [4], 4.72%. The activity, negative = inhibition in [5] was -3.56%. The Potency result in assay [8], in [9], in assay [10], in assay [11], in assay [12] and in assay [13] was “inactive” in each case. Moreover, in [14], the result was inactive.

With `CC(=O)NCCNc1ncnc2ccc(-c3ccc4c(c3)OCO4)cc12`, the Potency in [1] was > 11.4 µM; in assay [3], 0.501 µM (active); in [6], > 46 µM; in [7] it was > 46 µM; in [16], 6.31 µM (active); in assay [10], 0.141 µM (active). Also, the Potency is 0.0891 µM (active) in assay [11] and 0.126 µM (active) in assay [12]. Also, the activity change, negative = inhibition was -23.9% in [2] and 12.4% in assay [4]. Moreover, in assay [5], the activity, negative = inhibition was -10.3%. The Potency result in [8], in assay [15], in assay [9] and in assay [13] was “inactive” throughout. Further, the result in assay [14] was inactive.

In the case of `CN1CCN(c2ncc3ncc(=O)n(CCc4ccccc4)c3n2)CC1`, the Potency in [1] was > 11.4 µM; in assay [3] it was 3.98 µM (active); in assay [6], > 9.22 µM; in [7] it was > 46 µM; in [16], 6.31 µM (active); in [10], 25.1 µM (active). Also, the Potency in assay [11] is 15.8 µM (active). Also, the activity change, negative = inhibition in [2] was -5.68%; in assay [4] it was -2.1%. Moreover, the activity, negative = inhibition in assay [5] was 9.6%. Also, the Potency result in assay [8], in [15], in [9], in assay [12] and in assay [13] was “inactive” each time. In [14], the outcome was inactive.

Regarding `c1cc(NC2CC2)nc(-c2ccoc2)n1`, the Potency in assay [1] was > 11.4 µM; in assay [3], 0.251 µM (active); in assay [6] it was > 46 µM; in assay [7], > 46 µM. In addition, the activity change, negative = inhibition in assay [2] was -10.4%; in assay [4] it was -10.6%. The activity, negative = inhibition in assay [5] is 14.4%. Further, the Potency entry in assay [8], in [15], in assay [9], in assay [10], in [11] and in assay [12] was “inactive” throughout. The Potency result in assay [13] is “inactive”. Also, in assay [14], the outcome was inactive.

In the case of `c1nc(NCCN2CCOCC2)c2cc(-c3ccoc3)ccc2n1`, the Potency is > 11.4 µM in [1]; 12.6 µM (active) in assay [3]; > 46 µM in [6]; > 46 µM in assay [7]; 2 µM (active) in [17]; 0.708 µM (active) in [10]. Further, the Potency in assay [11] was 0.891 µM (active); in assay [12], 0.355 µM (active). Besides, the activity change, negative = inhibition in assay [2] was -17.7%; in assay [4] it was -0.57%. For the same molecule, the activity, negative = inhibition in assay [5] is -6.63%. Also, the Potency result in [8], in [9] and in assay [13] was “inactive” each time. Besides, the outcome in assay [14] was inactive.

Turning to `COc1cccc(-c2cc(NCc3ccccc3)ncn2)c1`, the Potency in [1] is > 11.4 µM; in assay [3], 2 µM (active); in assay [6], > 46 µM; in assay [7], > 46 µM; in assay [16] it was 7.94 µM (active); in [10] it was 15.8 µM (active). The Potency was 28.2 µM (active) in [11] and 12.6 µM (active) in [12]. The activity change, negative = inhibition in [2] was -18.4%; in assay [4], 13.6%. Further, the activity, negative = inhibition in [5] was -5.77%. Moreover, the Potency result in assay [8], in [9] and in [13] was “inactive” throughout. Besides, the outcome in assay [14] was inactive.
